Many of the other results were omitted from the sample, so hits are more common in it than they were.
Dicer inh – inhibitors of human Dicer processing of pre-microRNA | 47,000 tested, 6% active | cat-ELCCA pre-miR-21 Dicer processing, chemiluminescence; stronger effect = higher value | z-score at 25 µM | Q9UPY3; in the data active means z-score above about 3, passing the limit was not always enough;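 further: plate controls were vehicle for no effect and no enzyme for full effect; higher signal means more uncleaved substrate so more Dicer inhibition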
* = called active by the depositor; ! = not active in a repeat.

SMILES	Dicer inh
CC[C@H](C)[C@H](NC(=O)OCC1c2ccccc2-c2ccccc21)C(=O)O	0.52
Clc1ccc(Nc2nc(-c3ccncc3)nc3ccccc23)cc1	3.97*
CCO/C(C)=N\OC(=O)c1c(-c2c(F)cccc2Cl)noc1C	-0.44
CCOc1ncnc2c1sc1nc(C)cc(C)c12	1.12
COc1cc(/C=N/NC(=S)NCCc2ccccc2)cc(OC)c1OC	-0.71
Cc1n[nH]c(=O)nc1NCC1CCCO1 (stereo not drawn)	5.76*
CC(C)(CO)NC(=S)Nc1ccccc1F	0.36
Cc1onc(-c2c(Cl)cccc2Cl)c1NC(=O)NNc1c(F)cccc1Cl	0.23
Cc1ccc(/C(C#N)=C2C=C/C(=N\O)C(Cl)=C\2)cc1	2.57
CCOC(=O)c1nnc2c3c(-c4ccccc4)c(-c4ccccc4)nnc3nn2c1C	-0.33
Cc1ccc(Nc2nc(C3(C)CC(C(C)C)C(=O)O3)cs2)cc1 (stereo not drawn)	-0.38
Cc1ccc(NC(=O)CSc2ccc(C(F)(F)F)cn2)cc1C#N	1.29
CCOC(=O)C1=NN(c2ccc(Cl)cc2)/C(=C2\C(=O)NN=C2c2ccccc2)S1	-5.28
CSc1c(-c2cccs2)c(N)nn1S(=O)(=O)c1ccccc1	3.94*
c1ccc(-c2nc(Nc3ccc4c(c3)OCCO4)c3ccccc3n2)cc1	5.41*
Cn1nc2c3ccccc3n(CC(=O)c3ccc(Br)cc3)c2nc1=S	-1.24
COc1nc(Nc2ccccc2)nc(OC)n1	-1.58
COC(=O)c1ccc(Br)cc1	0.38
C=CCc1c(C)nc(SC)nc1Nc1ccc(C)cc1	5.74*
CCN1C(=O)C2(/C(=C(/O)c3ccc(C)cc3)C(=O)C(=O)N2CCCN(C)C)c2ccccc21 (stereo not drawn)	0.44
Cc1ccc([N+](=O)[O-])cc1S(=O)(=O)O/N=C(\N)CS(=O)(=O)c1ccccc1	-1.34
S=c1[nH]nc(C2c3ccccc3Oc3ccccc32)o1	0.79
Cc1c(C)c(C)c(CSC(N)=Nc2ccc(F)cc2)c(C)c1C	3.29*
CCCS(=O)(=O)N1CCN(Cc2cc(Br)ccc2O)CC1	2.6
CCOc1ccc(-n2c(O)cnc2Nc2nc(C)cc(C)n2)cc1	1.27
SMILES	Dicer inh
Cc1cc(=O)n(-c2ccc(O)cc2)[nH]1	-7.21
Cc1ccccc1NC(=O)N(Cc1cccs1)C(=O)CC#N	3.7*
Cn1nc(C(C)(C)C)c([N+](=O)[O-])c1C(C)(C)C	-0.78
Cn1cnc2nc(SCC(=O)O)nc(N)c21	0.27
Cc1cc(Br)ccc1OCCCN1CCC(C)CC1	0.09
CCOC(=O)c1c(C)nc2ccc(Cl)cc2c1-c1ccccc1	0.82
O=C(NCc1cccs1)c1cc2n(n1)C(C(F)(F)F)CC(c1ccco1)N2 (stereo not drawn)	-0.87
CCOC(=O)/C(C#N)=C/c1ccccc1	-0.78
COc1ccc2c(c1)c(=O)oc1cc(OCc3cc(C(=O)O)oc3C)ccc12	-0.93
O=c1c(-c2nc3ccccc3s2)coc2c(CN3CCCCC3)c(O)ccc12	0.4
O=C(c1cccs1)N1CCc2ccccc2C1	3.66*
C#CCN1C(=O)C(O)(CC(=O)c2c(C)cc(C)cc2C)c2ccccc21 (stereo not drawn)	4.29*
COc1ccc(NS(=O)(=O)c2ccc3c(c2)OCCO3)c(OC)c1	-2.58
CC1CCN(Cc2c(O)ccc3ccccc23)CC1	1.65
COc1cc(NC(=O)c2ccccc2)c(C)cc1N	0.05
O=C(COc1ccc(Cl)cc1)NC1CCSC1=O (stereo not drawn)	0.2
O=C(NCCCO)C(=O)NC1CCCCC1	-0.51
CC1CC(=O)N(c2cc(Cl)cc(Cl)c2)C(=O)C1	2.38
C=CCN1C(C(=O)c2ccccc2)=C(OC(C)=O)c2ccccc2S1(=O)=O	-0.22
COC(=O)C1=C(C)NC(C)=C(C(=O)OC)C1c1ccccc1[N+](=O)[O-]	11*
COc1cccc(C(=O)/C=c2\[nH]c(=O)/c(=C\c3ccccc3)s2)c1	0.93
C=CCNC(=S)NNC(=O)c1oc2nc(-c3ccc(Cl)cc3)cc(-c3ccccc3)c2c1N	-0.9
O=C(/C=C(\CC(=O)c1ccc(F)cc1)c1ccccc1)c1ccc(F)cc1	-1.11
COc1ccc(C2C(C#N)=C(C)NC3=C2C(=O)CC(c2ccc(Cl)cc2)C3)cc1 (stereo not drawn)	0.16
Clc1ccc(CSc2nc3ccccc3[nH]2)cc1	-0.16
SMILES	Dicer inh
NC(=O)Cn1nc2sc3ccccc3n2c(=O)c1=O	-1.26
CCSc1nnc(NC(=O)c2cc3ccccc3c(=O)o2)s1	-1.51
CCCOC(=O)C1=C(C)NC2=C(C(=O)CC(c3ccc(OC)cc3)C2)C1c1ccc(O)c(OCC)c1 (stereo not drawn)	0.67
CCOC(=O)c1sc(-c2ccc(C)cc2)nc1O	-0.32
O=C1CC(NC2CCN(c3ccc(C(F)(F)F)cn3)CC2)C(=O)N1c1ccc(F)cc1 (stereo not drawn)	-0.46
COc1ccccc1-c1cc(C(=O)O)c2ccccc2n1	-0.51
CCN1CCN(c2nc3c(c(=O)[nH]c(=O)n3C)n2CC(O)COC(C)C)CC1 (stereo not drawn)	-1.04
O=C(CSc1nnc2c(n1)[nH]c1ccccc12)Nc1nc2ccccc2s1	5.39*
COc1cc(CNc2nc3c(C)cc(C)cc3s2)ccc1O	3.13*
N#CCC(=O)NC(=O)Nc1ccc(F)cc1F	1.35
CCNc1nc(-c2ccc(Cl)cc2)c(-c2ccc(C)cc2)s1	-2.2
NC(=O)C1CCN(C(=O)CN(CC(=O)N2CCC(C(N)=O)CC2)Cc2ccco2)CC1	0.68
CCSCCOC(=O)C1=C(C)NC2=C(C(=O)CC(c3ccccc3)C2)C1c1ccc(N(C)C)cc1 (stereo not drawn)	1.6
COc1cc([N+](=O)[O-])c(OC)cc1SCC(=O)NNS(=O)(=O)c1cc(Cl)c(Cl)cc1Cl	-0.58
COc1ccc(O)c(C2=NN3C(C2)c2cccc(OC)c2OC3c2cccnc2)c1 (stereo not drawn)	0.4
Cc1cc(=O)n(-c2ccc(Cl)c(Cl)c2)[nH]1	-2.9
COc1ccc(C2Nc3ccccc3NC3=C2C(=O)CC(c2ccc(OC)c(OC)c2)C3)cc1 (stereo not drawn)	2.55
CCC(c1ccccc1)c1nnc(N)s1 (stereo not drawn)	4.21*
O=C(Nc1ccc2c(c1)OCCO2)c1cccc(C(=O)Nc2ccc3c(c2)OCCO3)n1	-0.09
CC(=NCc1ccccc1)c1c(C)cc(C)cc1O	0.14
Nc1ccc(-c2nc3c(Cl)c(N)ccc3[nH]2)cc1	3.41*
Cc1nc(-c2ccccn2)nc(NC2CCN(c3ncc(C(F)(F)F)cc3Cl)CC2)c1Cl	-0.97
CCOC(=O)c1ccc2nc(C(F)(F)F)cc(N3CCN(C)CC3)c2c1	-1.1
N#Cc1cccnc1NNC(=O)COCC(=O)O	-0.17
O=C(NCc1ccco1)c1cc2n(n1)C(C(F)(F)F)CC(c1ccc(Cl)cc1)N2 (stereo not drawn)	2.94
SMILES	Dicer inh
Cn1ccnc1SCC(=O)Nc1ccccc1	0.15
CCc1ccnc(NS(=O)(=O)c2ccccc2)c1	3.77*
CC(=O)Nc1ncc(C(F)(F)F)cc1Cl	-0.4
COc1cccc(C2C(C(=O)OC(C)C)=C(C)NC3=C2C(=O)CC(C)(C)C3)c1OC (stereo not drawn)	0.09
O=C(Nc1ccc(OC(=O)N2CCOCC2)cc1)N1CCOCC1	-0.43
CCOC(=O)/C(C#N)=C/c1cccc(OC)c1OC	-0.61
